Measured values: PubChem BioAssay (EPA / NIEHS)
Results filed as inconclusive are left out. The source made the active and inactive calls. The calls were made as follows: active = hit-call score of the fitted dose curve at least 0.9, where 1 is the maximum; inconclusive = response in the unintended direction; inactive = score below 0.9.

Each compound was assayed on ABC Transporter (ABCB1), ABCB1 (gene 5243) (assay: CLD_ABCB1_48hr: CellzDirect (CLD) Gene Expression Assay for ABC Transporter (ABCB1) at 48 hours (AID 2283695);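 as to AC50: potency for induction meaning increase of mRNA over DMSO vehicle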).
Procedure: CLD_48hr is a cell-based, multiplexed-readout assay that uses hepatocyte, a human liver primary cell, with measurements taken at 48 hours after chemical dosing in a 96-well plate.CLD_ABCB1_48hr is one of 16 assay component(s) measured or calculated from the CLD_48hr assay. It is designed to make measurements of mRNA induction, a form of inducible reporter, as detected with chemiluminescence signals by Quantitative Nuclease Protection Assay (qNPA) technology.Data from the assay component CLD_ABCB1_48hr was analyzed at the endpoint, CLD_ABCB1_48hr, in the positive analysis fitting direction relative to DMSO as the negative control and baseline of activity. Using a type of inducible reporter, gain-of-signal activity can be used to understand changes in the reporter gene as they relate to the gene ABCB1. Furthermore, this assay endpoint can be referred to as a primary readout. To generalize the intended target to other relatable targets, this assay endpoint is annotated to the transporter intended target family, where subfamily is ABC transporter.
Human hepatocyte cultures were treated daily for two consecutive days with fresh dosing solutions containing appropriate concentrations of the 320 ToxCast chemicals (chemical identities were blinded to CellzDirect and other ToxCast collaborators), vehicle control (0.2% DMSO), and positive control inducers as summarized in Table 1. Due to the large number of treatment groups and chemicals examined, the ToxCast chemicals were divided into two groups (spanning two independent cultures of hepatocytes from separate donor preparations (Hu778: ToxCast plates 1 and 2; Hu776: ToxCast plates 3 and 4). Each preparation of human hepatocyte cultures was treated with respective vehicle control, medium only control, set of six positive controls/reference chemicals for the five hepatic receptor pathways, and a subset of eight of the ToxCast chemicals (indoxacarb, pyrithiobac-sodium, norflurazon, cyhalofop-butyl, methomyl, thiram, acetochlor, and propiconazole). These replicate data, coupled with internal replicates designed within the blinded ToxCast chemical library, provided additional data to evaluate interindividual differences between hepatocyte preparations and their potential impact on chemical profiles.Cell morphology and integrity were evaluated using phase-contrast microscopy as an indicator of hepatocyte cell health (Tyson & Green, 1987). Cultures for each treatment group (i.e., media, vehicle [0.2% DMSO], positive control inducers [multiple concentrations], and the ToxCast chemicals [multiple concentrations]) were observed and cell morphology was assessed relative to vehicle control cultures at each harvest time point (0, 6, 24, or 48 h). […] Images were evaluated at the conclusion of the study to assess changes in cell integrity and account for the effects of chemical exposure on uncharacteristic changes in concentration-dependent gene expression profiles. The results from these determinations of apparent cytotoxicity were annotated (yes/no) alongside the corresponding qNPA data for reference.At the conclusion of each treatment period, hepatocyte cultures (96-well) were washed with 1 volume of HBSS, lysed by addition of 25 ul ArrayPlate lysis buffer (HTG, Tucson, AZ), and 70 ul/well of Denaturation Oil, denatured by incubation at 95C for 10 min, and frozen at approximately -70C until analysis by nuclease protection assay (qNPA) (Roberts et al., 2007). For qNPA analysis, cell lysates were thawed at 50C for approximately 30 min, qNPA probes were added, and samples were incubated at 95C for 10 min to begin the detection process by denaturing the target RNA, dissociating the duplexes and secondary structure hybridization. At the conclusion of the hybridization period, S1 nuclease reagent was added to each sample to digest all nonprotected nucleotides at 50C for 60-90 min. […]

Structure (SMILES) | outcome | AC50
CC[C@H](C)[C@H]1O[C@]2(C=C[C@@H]1C)C[C@@H]1C[C@@H](C/C=C(\C)[C@@H](O[C@H]3C[C@H](OC)[C@@H](O[C@H]4C[C@H](OC)[C@@H](NC)[C@H](C)O4)[C@H](C)O3)[C@@H](C)/C=C/C=C3\CO[C@@H]4[C@H](O)C(C)=C[C@@H](C(=O)O1)[C@]34O)O2 | inactive | –
C#CC(C)(C)NC(=O)c1cc(Cl)cc(Cl)c1 | inactive | –
COP(=O)(OC)SCn1c(=O)oc2cc(Cl)cnc21 | inactive | –
C#CCC1=C(C)C(OC(=O)C2C(C=C(C)C)C2(C)C)CC1=O (stereo not given) | inactive | –
CCC(CC)Nc1c([N+](=O)[O-])cc(C)c(C)c1[N+](=O)[O-] | inactive | –
O=C(O)c1cc(Oc2ccc(C(F)(F)F)cc2Cl)ccc1[N+](=O)[O-] | inactive | –
CCCCSP(=O)(SCCCC)SCCCC | inactive | –
CNC(=O)ON=C(SC)C(=O)N(C)C | inactive | –
CCOP(=S)(Oc1cnc(C(C)(C)C)nc1)OC(C)C (stereo not given) | – | 4.38 µM (active)
Nc1nc(N)nc(NC2CC2)n1 | inactive | –
CCc1cnc(C2=NC(C)(C(C)C)C(=O)N2)c(C(=O)O)c1 (stereo not given) | inactive | –
CC(COc1ccc(Oc2ccccc2)cc1)Oc1ccccn1 (stereo not given) | inactive | –
C[Si](Cn1cncn1)(c1ccc(F)cc1)c1ccc(F)cc1 | – | 4.36 µM (active)
CCOP(=S)(OCC)SCCSCC | inactive | –
CNC(=O)Oc1cccc2c1OC(C)(C)O2 | inactive | –
COc1ccc(C(=CC(=O)N2CCOCC2)c2ccc(Cl)cc2)cc1OC | – | 31 µM (active)
CNC(=O)ON=C(C)SC | inactive | –
CCCCN(CC)c1c([N+](=O)[O-])cc(C(F)(F)F)cc1[N+](=O)[O-] | inactive | –
CCCOc1nn(C(=O)NS(=O)(=O)c2ccccc2C(=O)OC)c(=O)n1C | inactive | –
N#CSCSC#N | inactive | –

Structure (SMILES) | outcome | AC50
Nc1c(Cl)cc([N+](=O)[O-])cc1Cl | inactive | –
COc1cc(OC)nc(Sc2cccc(Cl)c2C(=O)O)n1 | inactive | –
S=C1NCCN1 | inactive | –
CCOP(=S)(OCC)Oc1ccc2c(C)c(Cl)c(=O)oc2c1 | inactive | –
CCOP(=S)(OCC)OC(Cl)C(Cl)(Cl)Cl (stereo not given) | inactive | –
CC(C)[C@H](C(=O)O[C@H](C#N)c1cccc(Oc2ccccc2)c1)c1ccc(Cl)cc1 | inactive | –
CSc1nc(NC(C)C)nc(NC(C)C)n1 | inactive | –
CNc1cnn(-c2cccc(C(F)(F)F)c2)c(=O)c1Cl | inactive | –
COc1cccc(C(=O)NN(C(=O)c2cc(C)cc(C)c2)C(C)(C)C)c1C | inactive | –
CCc1cccc(C)c1N(C(=O)CCl)C(C)COC (stereo not given) | inactive | –
CCNc1nc(Cl)nc(NC(C)(C)C#N)n1 | inactive | –
COP(=O)(NC(C)=O)SC (stereo not given) | inactive | –
COP(=O)(OC)OC(Br)C(Cl)(Cl)Br (stereo not given) | inactive | –
FC(F)C(F)(F)OCC(Cn1cncn1)c1ccc(Cl)cc1Cl (stereo not given) | inactive | –
CN(C)NC(=O)CCC(=O)O | inactive | –
CON=C(C(=O)OC)c1ccccc1CON=C(C)c1cccc(C(F)(F)F)c1 | inactive | –
COP(=O)(OC)C(O)C(Cl)(Cl)Cl (stereo not given) | inactive | –
CC(Oc1cccc(Cl)c1)C(=O)O (stereo not given) | inactive | –
CCOP(=O)(NC(C)C)Oc1ccc(SC)c(C)c1 (stereo not given) | inactive | –
CCCCOC(=O)[C@@H](C)Oc1ccc(Oc2ccc(C#N)cc2F)cc1 | inactive | –
